Experimental data from the supplement of paper PMC3334620.
In all, about 33,000 sequences were measured (“E-score (-0.5 to 0.5)”: median about -0.01, highest 2% from about 0.26 on). Only a selection was taken, and the highest values are over-represented in it overall.

Biological target: Ste12 (UniProt P13574)
Test: PBM E-score (8-mer binding enrichment) (E-score (-0.5 to 0.5)); higher = stronger / more preferred TF binding
Details: protein concentration: 200 nM; construct: GST-DNA-binding domain
Description: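 Universal 'all 10-mer' protein binding microarrays (Agilent AMADID 015681) probed with GST-tagged S. cerevisiae TFs (full-length or DBD) made by in vitro transcription/translation (PURExpress), about 100-200 nM. Bound TF was detected with fluorescent anti-GST. Each ungapped 8-mer (which stands for itself and its reverse complement) is scored by the PBM enrichment score (E-score), a modified Wilcoxon-Mann-Whitney statistic from -0.5 to +0.5, computed with the Universal PBM Analysis Suite. Scale: above 0.35 generally sequence-specific binding.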

Sequence of UniProt P13574 (P13574 whole entry): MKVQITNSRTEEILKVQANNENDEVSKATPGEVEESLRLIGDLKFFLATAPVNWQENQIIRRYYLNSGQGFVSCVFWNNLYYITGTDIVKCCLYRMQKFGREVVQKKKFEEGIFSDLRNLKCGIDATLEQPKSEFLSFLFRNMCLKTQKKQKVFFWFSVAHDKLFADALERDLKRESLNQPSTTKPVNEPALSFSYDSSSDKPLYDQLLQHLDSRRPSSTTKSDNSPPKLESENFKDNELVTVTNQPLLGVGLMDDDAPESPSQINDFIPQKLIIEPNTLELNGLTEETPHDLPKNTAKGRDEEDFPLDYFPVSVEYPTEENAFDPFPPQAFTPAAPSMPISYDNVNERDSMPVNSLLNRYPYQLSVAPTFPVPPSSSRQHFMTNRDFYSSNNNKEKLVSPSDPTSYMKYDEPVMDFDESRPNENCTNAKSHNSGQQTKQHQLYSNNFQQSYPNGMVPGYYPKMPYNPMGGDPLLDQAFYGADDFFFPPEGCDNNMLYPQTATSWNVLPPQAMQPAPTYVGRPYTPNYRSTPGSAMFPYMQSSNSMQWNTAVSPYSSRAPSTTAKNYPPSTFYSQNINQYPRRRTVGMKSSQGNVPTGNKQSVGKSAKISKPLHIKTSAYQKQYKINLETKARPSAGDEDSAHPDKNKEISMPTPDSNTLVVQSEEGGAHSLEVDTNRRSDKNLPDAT

Sequence | PBM E-score
CTGTGAAC | -0.0759
GCCCACCA | -0.0497
CCTTTCAA | -0.0319
GAGACCTA | -0.0109
ATAATACG | 0.0652
GCTAACAA | -0.046
TTGAAAAA | 0.323
ATTGAAAT | 0.233
AAATGAAA | 0.426
GGCCACAA | 0.0783
ACTGACAA | 0.0676
TGTAACAA | 0.333
AATGGGAG | 0.021
TCGTGAAA | 0.177
AGCCCCTC | -0.00471
GGGTTTGA | 0.18
ATGACATA | 0.222
CCATGAAG | -0.0229
AGTTTCCA | 0.212
TCATGAAA | 0.27
GGGGAAAA | 0.112
AAACACTG | 0.248
CCAAACAA | 0.125
AGAAATAA | 0.207
ATATTATC | 0.181

Sequence | PBM E-score
CCGAAACA | 0.376
GTGTTACA | 0.19
CAAAAAGA | 0.178
TATTCAGA | 0.029
GGGACACA | 0.17
AATTAGTA | 0.263
AAAACCTC | 0.207
GATAAAAC | 0.327
CACACTTC | 0.00873
ATGAAAAA | 0.305
GTTCAGAA | -0.0378
AGCAGTGA | -0.0211
TAAACGTA | -0.115
TTACAAAA | 0.301
AATATTAA | 0.327
AAAATTGA | 0.226
CTTTTACA | 0.269
GTCGCTGA | 0.0069
ACAAACAG | 0.125
ATAATACC | 0.161
ACCCTCCT | -0.00559
CGTAACAA | 0.293
GCATTCGC | -0.276
CCAAACCC | 0.194
AGGGGCGG | 0.452

Sequence | PBM E-score
AACTTAAA | 0.186
CAAAAAAG | 0.159
AGGAAACA | 0.19
GCACAAAA | 0.165
ATCCGATC | 0.162
GTGATCGA | 0.161
AGATCTCA | 0.0566
GCGATGAA | 0.116
CCCACCCA | 0.269
ATTGTGTG | -0.0472
AGAATATA | 0.0722
AGCGCTAC | -0.0647
AATGAAAA | 0.292
AAGAATGA | 0.209
TCATCAAA | 0.236
ATCATTAG | 0.0954
GAAATGAA | 0.331
CTGTTACA | 0.378
TATGGAAA | 0.292
ACAAAAAG | 0.125
AGAAACAG | 0.0492
CGATGAAA | 0.289
AAATTGTA | 0.048
GGAATCCC | 0.0198
GGCCCCAA | -0.177

Sequence | PBM E-score
GATCAAGC | -0.0184
TGCTTTAA | 0.199
CCGCAGGA | -0.0635
ATAACTAT | 0.0787
CGCCCACA | 0.197
CTGAAGGA | -0.0367
TAGTTTGA | 0.0916
GATGAAAC | 0.494
CCAGCAGG | -0.107
AAAATCTC | 0.119
ATTGTGTA | 0.274
ATGTTGTA | -0.00602
ATTATCCA | 0.0202
AGAAAGTA | 0.138
CTGTTTAA | 0.22
AAATATGA | 0.308
CAAAAACG | 0.177
TAATTCTA | 0.267
CTTTGAAA | 0.318
CAGGCGGG | 0.0689
ATACTCGG | -0.0182
AGGGCGGG | 0.296
CCGTTACA | 0.318
GTGTGAAA | 0.307
ATATTTTA | 0.235

Sequence | PBM E-score
AACATAAA | 0.249
GAGTTTGC | 0.0562
ACTACATG | 0.0147
CCTAATGA | 0.13
ATCGCACA | 0.0146
TGTGAAAA | 0.216
CGAAACAA | 0.349
ATGTTTGA | 0.337
AATGATAG | 0.194
CGAGGACA | -0.0668
CTGATACC | 0.0308
CTTTTATA | 0.0308
AGCAGGTG | -0.0318
ATGTAAAA | 0.349
GGCGTGGA | -0.0873
ATTTATTA | 0.292
ACTGGGTG | -0.107
AACAAAAG | 0.119
GGGTGGAC | -0.226
AAAACGGT | 0.152
AACTTTTA | 0.228
AATATAAG | 0.198
CAAAATAC | 0.115
TATTTTCA | 0.201
AGTTGAGC | -0.152

Sequence | PBM E-score
ATGGGTTC | -0.094
GTCGCTTA | -0.193
GTGTTGCA | 0.159
CACAAAGC | 0.0779
GCGTTTAA | 0.103
AAAACATC | 0.301
ATAACAGA | 0.115
AGTGAAAC | 0.394
GTCTAACA | -0.0889
GGAATGAA | 0.281
ACAAACCA | 0.00217
AAATAGAG | 0.0914
GGAAAATA | 0.255
AATGAATT | 0.133
CTTTCATA | 0.205
CAACACGC | -0.247
CAACCTAA | 0.0543
GTTAAAAC | 0.174
CTCAACTC | 0.141
CAATGCAC | -0.042
CTCAACGC | -0.0089
ATGTAATA | 0.217
CCATACCC | 0.128
CGGTGGAC | -0.157
ATGTAACG | 0.241

Sequence | PBM E-score
ATTGGTAC | 0.00439
CACAAGGG | -0.194
AAACCCAA | 0.349
TCACAAAA | 0.271
ACAAATCA | 0.0844
AAACGCGG | 0.264
AATTTTAC | 0.251
ATGTCTAA | 0.0254
TACCGAAA | 0.0921
AAGTTGAC | 0.0703
AGGAAAAC | -0.0394
ATAGAAAC | 0.189
GAAACCGC | 0.351
ACGCCACG | -0.182
AAATGATT | 0.197
AAATCTGG | 0.21
ATTTTTAG | 0.175
AGTGAAAT | 0.0994
ATCTACGG | -0.0913
CCAATCCA | -0.0476
TCTTTGAA | 0.161
GTGTAGGA | 0.0365
TTAAATAA | 0.249
